Measured values as given in PubChem BioAssay.
Activity calls are given as the source filed them. Unless noted, how the calls were made is not given here.

What was measured:
[1] = compounds binding Alexa647 anti-His antibody – biochemical, small-molecule microarray, 635 nm fluorescence, artefact control for SMM control protein annotation, primary screen (AID 1128); settings: higher = more signal;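 further: score merges feature fluorescence with signal-to-noise for each printed compound spot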
[2] = system: Human papillomavirus type 1a E7 protein (residues 1-88); experiment: HPV1a E7 small-molecule binders, primary screen, biochemical, small-molecule microarray, residues 1-88, 635 nm (AID 1129); settings: small-molecule microarray binding, fluorescence 635 nm; higher = more signal
[3] = molecular target: Focal adhesion kinase 1 (Homo sapiens) (UniProt Q05397); experiment: PTK2 protein binding on printed compound slides – biochemical, small-molecule microarray, 635/667 nm fluorescence, BSA, DTT, primary screen (AID 1130); settings: 635 nm fluorescence, higher = more signal;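 further: composite of spot emission at 667 nm and signal to noise over triplicate slides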
Focal adhesion kinase 1 (Homo sapiens), sequence (Q05397 whole entry, looked up): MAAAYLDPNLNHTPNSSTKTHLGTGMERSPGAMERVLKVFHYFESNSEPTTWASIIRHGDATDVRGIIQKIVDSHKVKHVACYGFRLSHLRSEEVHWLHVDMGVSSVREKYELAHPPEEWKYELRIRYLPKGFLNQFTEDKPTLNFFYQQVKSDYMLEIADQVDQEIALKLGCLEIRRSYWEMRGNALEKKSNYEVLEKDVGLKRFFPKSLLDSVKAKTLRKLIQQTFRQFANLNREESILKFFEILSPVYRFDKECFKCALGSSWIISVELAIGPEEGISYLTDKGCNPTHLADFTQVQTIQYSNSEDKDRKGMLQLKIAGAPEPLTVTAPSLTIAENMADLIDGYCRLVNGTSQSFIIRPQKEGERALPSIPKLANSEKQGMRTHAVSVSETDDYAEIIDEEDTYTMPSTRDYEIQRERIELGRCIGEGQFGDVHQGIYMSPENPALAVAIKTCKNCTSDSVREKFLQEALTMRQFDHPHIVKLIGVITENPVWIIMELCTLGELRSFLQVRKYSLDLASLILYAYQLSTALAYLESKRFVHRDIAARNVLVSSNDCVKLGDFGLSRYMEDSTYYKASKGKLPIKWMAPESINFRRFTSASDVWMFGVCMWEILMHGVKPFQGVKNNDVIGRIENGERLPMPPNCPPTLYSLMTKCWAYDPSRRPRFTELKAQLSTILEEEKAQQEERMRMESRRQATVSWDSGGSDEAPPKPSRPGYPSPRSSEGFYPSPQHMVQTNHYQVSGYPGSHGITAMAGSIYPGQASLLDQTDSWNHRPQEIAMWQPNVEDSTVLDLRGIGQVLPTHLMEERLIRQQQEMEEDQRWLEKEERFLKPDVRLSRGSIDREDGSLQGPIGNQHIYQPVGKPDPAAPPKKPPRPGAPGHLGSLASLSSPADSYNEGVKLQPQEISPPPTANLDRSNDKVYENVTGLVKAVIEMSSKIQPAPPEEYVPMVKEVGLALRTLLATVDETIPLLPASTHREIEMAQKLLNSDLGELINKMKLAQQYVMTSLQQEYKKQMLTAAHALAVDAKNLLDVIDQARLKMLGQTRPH

[4] = system: Fibrinogen (Alexa647-labelled); experiment: Alexa647-fibrinogen binding to printed small molecules – biochemical, small-molecule microarray, 635/667 nm fluorescence, artefact control for SMM control-protein annotation, profiling panel (AID 1131); settings: fibrinogen-A647 binding fluorescence, higher = more signal;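 further: z-score merges 667 nm fluorescence with per-spot signal-to-noise over triplicate slides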
[5] = molecular target: Follistatin (Homo sapiens) (UniProt P19883); experiment: FST protein binding to printed compounds – biochemical, small-molecule microarray, 635/667 nm fluorescence, primary screen (AID 1132); settings: 635 nm fluorescence, higher = more signal
Follistatin (Homo sapiens), sequence (P19883 whole entry, looked up): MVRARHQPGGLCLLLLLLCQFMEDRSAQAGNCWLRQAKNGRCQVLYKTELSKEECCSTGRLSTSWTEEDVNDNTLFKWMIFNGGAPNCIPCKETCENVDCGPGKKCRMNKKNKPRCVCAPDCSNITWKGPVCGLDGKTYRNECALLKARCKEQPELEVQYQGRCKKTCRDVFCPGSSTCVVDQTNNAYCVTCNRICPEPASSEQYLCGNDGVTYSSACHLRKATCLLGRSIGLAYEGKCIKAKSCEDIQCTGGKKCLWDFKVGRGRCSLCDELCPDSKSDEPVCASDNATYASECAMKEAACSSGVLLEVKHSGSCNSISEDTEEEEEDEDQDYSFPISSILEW

[6] = molecular target: Fibroblast growth factor 2 (Homo sapiens) (UniProt P09038); experiment: basic fibroblast growth factor binding to printed compounds – biochemical, small-molecule microarray, 635/667 nm fluorescence, primary screen (AID 1133); settings: FGF2, fluorescence 635/667, higher = more signal
Fibroblast growth factor 2 (Homo sapiens), sequence (P09038 whole entry, looked up): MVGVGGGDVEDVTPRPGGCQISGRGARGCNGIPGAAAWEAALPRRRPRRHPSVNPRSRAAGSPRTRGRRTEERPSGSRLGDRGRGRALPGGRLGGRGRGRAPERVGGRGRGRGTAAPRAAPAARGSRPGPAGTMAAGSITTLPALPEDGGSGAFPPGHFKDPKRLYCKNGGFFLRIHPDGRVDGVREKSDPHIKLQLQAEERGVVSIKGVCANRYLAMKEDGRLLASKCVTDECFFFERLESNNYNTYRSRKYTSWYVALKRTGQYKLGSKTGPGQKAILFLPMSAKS

[7] = JC-1 mitochondrial potential readout, lung cancer cells – cell-based, A549, JC-1 fluorescence, basal, 24 h, 100 nL, profiling panel (AID 1138); settings: higher = more signal;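 further: A549 lung adenocarcinoma cells under basal conditions with no added stimulus; test concentration not given here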
Lefty1 = Lefty1 protein binding to printed compounds – biochemical, small-molecule microarray, 635/667 nm fluorescence, primary screen (AID 1139); settings: fluorescence 635/667, higher = more signal
[8] = system: wheat germ agglutinin (Triticum aestivum), Alexa647-labelled; experiment: Alexa647-WGA lectin binding to printed small molecules – biochemical, small-molecule microarray, 635/667 nm fluorescence, artefact control for SMM control-protein annotation, profiling panel (AID 1140); settings: WGA-A647 binding, 635 nm fluorescence, higher = more signal;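 further: score merges 667 nm feature emission with signal to noise over triplicate slides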
[9] = molecular target: Luciferin 4-monooxygenase (Photinus pyralis) (UniProt P08659); experiment: inhibition of purified Photinus pyralis luciferase – biochemical, luminescence, purified enzyme, 2006 set, primary screen (AID 1141); settings: purified firefly luciferase, SteadyGlo luminescence, 30 min; higher = more signal, called active from +8 up or from −8 down;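 further: cell-free assay with purified firefly luciferase at 100 ng per well in PBS; test concentration not given here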
Luciferin 4-monooxygenase (Photinus pyralis), sequence (P08659 whole entry, looked up): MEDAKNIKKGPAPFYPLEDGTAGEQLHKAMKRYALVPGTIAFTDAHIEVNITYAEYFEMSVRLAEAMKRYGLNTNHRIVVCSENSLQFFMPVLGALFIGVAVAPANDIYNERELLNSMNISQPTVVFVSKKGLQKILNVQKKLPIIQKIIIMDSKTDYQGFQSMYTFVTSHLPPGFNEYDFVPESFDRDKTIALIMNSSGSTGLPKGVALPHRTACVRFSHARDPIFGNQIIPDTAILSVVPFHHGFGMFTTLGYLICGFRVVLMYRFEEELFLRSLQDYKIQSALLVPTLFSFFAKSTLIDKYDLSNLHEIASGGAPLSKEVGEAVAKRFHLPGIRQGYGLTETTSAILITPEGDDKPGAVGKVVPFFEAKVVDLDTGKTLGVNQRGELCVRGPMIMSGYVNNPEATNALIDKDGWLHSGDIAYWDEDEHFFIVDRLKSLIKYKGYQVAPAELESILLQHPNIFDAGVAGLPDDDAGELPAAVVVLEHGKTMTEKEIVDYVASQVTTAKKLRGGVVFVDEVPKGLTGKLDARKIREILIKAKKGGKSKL

[10] = system: Wnt5a (protein binding on small-molecule microarray); experiment: small molecules binding Wnt5a protein – biophysical, small-molecule microarray, 635/667 nm fluorescence, primary screen (AID 1142); settings: 635 nm fluorescence, higher = more signal;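 further: fluorescence read at 667 nm with signal to noise per printed feature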
[11] = ATP-based viability of Huh7 replicon cells – cell-based, CellTiter-Glo luminescence, basal, 48 h, cytotoxicity control for HCV replication inhibitor project, primary screen (AID 1143); settings: higher = more signal, called active from +8 up or from −8 down;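 further: Huh7 hepatoma cells carrying a hepatitis C replication reporter with no stimulus; test concentration not given here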
[12] = Pseudomonas biofilm growth suppression – PAO1 strain, BacTiter-Glo luminescence, LB-PBS, primary screen (AID 1144); settings: P. aeruginosa PAO1 biofilm, 12 h, higher = more signal
[13] = basal CRE-LacZ reporter activity in PC12 – cell-based, unstimulated, primary screen (AID 1145); settings: no forskolin, luminescence, 4.5 h, higher = more signal, called active from +8 up or from −8 down
[14] = forskolin-driven CRE-LacZ activity in PC12 – cell-based, CRE-LacZ reporter, forskolin-stimulated, primary screen (AID 1146); settings: luminescence, 4.5 h, higher = more signal, called active from +8 up or from −8 down;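 further: PC12 cells with 6xCRE LacZ reporter stimulated by forskolin 10 µM; beta-galactosidase reporter signal reflecting CREB driven transcription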
[15] = molecular target: Streptavidin (Streptomyces avidinii) (UniProt P22629); experiment: compounds binding control protein streptavidin – biophysical, small-molecule microarray, 635/667 nm fluorescence, artefact control for SMM compound annotation, primary screen (AID 1147); settings: higher = more signal;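 further: signal reflects streptavidin binding to arrayed compounds as a control protein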
Streptavidin (Streptomyces avidinii), sequence (P22629 whole entry, looked up): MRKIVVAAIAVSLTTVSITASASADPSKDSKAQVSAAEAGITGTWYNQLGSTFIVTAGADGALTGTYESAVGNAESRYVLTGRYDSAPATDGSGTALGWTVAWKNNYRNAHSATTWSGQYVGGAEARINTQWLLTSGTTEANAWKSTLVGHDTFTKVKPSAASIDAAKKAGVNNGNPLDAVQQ

[16] = probe aInhba binding on compound microarray – biochemical, small-molecule microarray, 635/667 nm fluorescence, primary screen (AID 1148); settings: higher = more signal;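 further: score merges 667nm spot fluorescence with signal-to-noise for antibody binding to printed compounds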
Torsin-1A (Homo sapiens) [17] = molecular target: Torsin-1A (Homo sapiens) (UniProt O14656); experiment: TOR1A wild-type binding on microarray – cell lysate, small-molecule microarray, lysate, 635/667 nm, primary screen (AID 1149); settings: COS7 hTOR1A-WT lysate, 635 nm fluorescence, higher = more signal
Torsin-1A (Homo sapiens), sequence (O14656 whole entry, looked up): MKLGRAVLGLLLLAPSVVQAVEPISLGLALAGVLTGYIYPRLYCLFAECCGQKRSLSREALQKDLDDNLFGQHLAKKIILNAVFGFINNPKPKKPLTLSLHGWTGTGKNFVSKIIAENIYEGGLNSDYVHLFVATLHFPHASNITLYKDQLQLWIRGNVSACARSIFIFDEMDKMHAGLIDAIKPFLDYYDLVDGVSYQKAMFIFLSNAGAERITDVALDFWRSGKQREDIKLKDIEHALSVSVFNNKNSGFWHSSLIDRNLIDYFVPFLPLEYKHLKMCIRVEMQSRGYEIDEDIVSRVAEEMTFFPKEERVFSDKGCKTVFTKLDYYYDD

Torsin-1A (Homo sapiens) [18] = molecular target: Torsin-1A (Homo sapiens) (UniProt O14656); experiment: torsin A mutant lysate binding on microarrays – cell lysate, small-molecule microarray, COS7 lysate, 635/667 nm fluorescence, primary screen (AID 1150); settings: COS7 hTOR1A mutant lysate, 635 nm fluorescence, higher = more signal;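 further: score pools 667 nm emission and signal to noise measuring lysate protein binding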
[19] = system: Sonic hedgehog protein (Shh); experiment: Sonic hedgehog microarray binding compounds – biochemical, small-molecule microarray, 635/667 nm fluorescence, primary screen (AID 1151); settings: 635 nm fluorescence, higher = more signal;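 further: Shh protein binding to compounds spotted on small-molecule microarray slides; score combines spot fluorescence intensity with signal-to-noise across triplicate slides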

Row | Structure (SMILES) | composite z-score [1] | composite z-score [2] | composite z-score [3] | composite z-score [4] | composite z-score [5] | composite z-score [6] | z-score [7] | composite z-score (Lefty1) | composite z-score [8] | z-score [9] | composite z-score [10] | z-score [11] | z-score [12] | z-score [13] | z-score [14] | composite z-score [15] | composite z-score [16] | composite z-score (Torsin-1A (Homo sapiens) [17]) | composite z-score (Torsin-1A (Homo sapiens) [18]) | composite z-score [19]
1 | C=C(COC)C(=O)CC[C@H](OC(=O)c1ccccc1-c1ccccc1C(=O)O)c1ccc(CO)o1 | 0.581 | 0.154 | 0.36 | -0.576 | 1.35 | 1.66 | -0.666 | 1.5 | -0.2 | -0.846 (inactive) | 0.634 | 0.465 (inactive) | -0.39 (inactive) | 0.434 (inactive) | 0.964 (inactive) | -0.451 | -0.179 | 0.507 | 1.79 | 1.69
2 | Cc1ccc(S[C@]2(C(=O)O)CC(=O)N(C3CCCCC3)[C@@H]2c2ccc(CO)cc2)cc1 | 2.04 | 1.16 | 0.552 | 0.991 | 0.271 | 0.257 | 0.991 | -0.776 | 0.899 | 0.186 (inactive) | 0.219 | -0.0359 (inactive) | -0.78 (inactive) | -0.116 (inactive) | -0.337 (inactive) | 1.28 | 0.112 | -0.284 | -0.249 | -0.265
3 | C=CCC(OC(C)=O)[C@@H]1[C@@H](N(Cc2ccc(-c3ccccc3)cc2)C(=O)c2cccc3ccccc23)c2cc(OCCCO)ccc2N1C(=O)c1ccc2ccccc2n1 (stereo not given in full) | 0.952 | 0.138 | 0.16 | -0.0282 | 0.374 | 0.268 | 1.14 | 0.565 | 0.139 | -0.658 (inactive) | 0.0553 | -1.48 (inactive) | 0.321 (inactive) | 1.76 (inactive) | -0.505 (inactive) | 0.306 | 0.237 | 0.258 | 0.0374 | 0.0754
4 | C=CCNC(=O)[C@H]1[C@@H]2C(=O)O[C@@H](c3ccccc3)[C@@H](c3ccccc3)N2[C@@H](c2ccc(O)cc2)[C@]12C(=O)N(C(=O)OCCOC)c1ccc(C#CC3(O)CCCCCC3)cc12 | 1.23 | 1.18 | 0.737 | 0.485 | 0.759 | 0.678 | 1.14 | 0.218 | 0.764 | -0.991 (inactive) | 0.195 | -1.07 (inactive) | -0.7 (inactive) | -0.465 (inactive) | -0.804 (inactive) | -0.179 | 0.134 | 0.187 | 0.331 | 0.858
5 | CC(C)CN1C(=O)[C@@]2(Cc3ccccc31)c1ccccc1C(=O)N(Cc1ccccc1)[C@H]2c1ccc(CO)cc1 | -0.966 | -1.28 | -0.457 | -0.492 | -1.72 | -0.776 | -0.204 | -0.78 | 0.145 | -0.336 (inactive) | -0.631 | 0.174 (inactive) | -0.221 (inactive) | -0.295 (inactive) | 0.378 (inactive) | -0.64 | -0.102 | -0.971 | -0.359 | -1.05
